Potency and affinity values are given separately.

In the first assay the test system is Klebsiella pneumoniae. Particulars: Concentration 32 ug.mL-1;; ASSAY_TEST Inhibition of Bacterial Growth; detection method Absorption (OD600); MEDIA CAMHB; plate type 384well; NBS; CORNING #3640; time 18 hr.
`COc1cc(NC(=O)CSc2nnc3c(=O)n(-c4cccc(F)c4)ccn23)cc(OC)c1`: the Inhibition (commonly the change of the read-out against control, counted positive when it falls) was 4.95%.

`O=C(Cn1nc2c(Oc3ccccc3)nccn2c1=O)Nc1ccc(Cl)cc1`: the Inhibition turned out to be 8.01%.

Take `COc1ccc(NC(=O)Cn2nc3nc(Nc4ccc(F)cc4)ccn3c2=O)cc1Cl`: the Inhibition is 7.26%.

Turning to `CCc1ccccc1NC(=O)Cn1nc2c(Sc3ccc(C)cc3C)nccn2c1=O`, the Inhibition turned out to be 5.69%.

Turning to `Cc1cc(Nc2ccc(F)cc2)nc2nn(Cc3cccc(C#N)c3)c(=O)n12`, the Inhibition turned out to be 10.49%.

For the molecule `COc1cc(NC(=O)Cn2nc3ccc(-c4ccc(Cl)cc4)nn3c2=O)cc(OC)c1`, the Inhibition is 6.35%.

Turning to `COc1ccc(N(Cc2ccc(OC)c(F)c2)S(=O)(=O)c2ccc3nncn3c2)cc1`, the Inhibition is listed as 12.76%.

Turning to `COc1ccc(-c2cc3c4nnc(SCC(=O)NCc5ccccc5)n4ccn3n2)cc1`, the Inhibition is -10.83%.

Take `CCCCc1ccc(NC(=O)Cn2nc3ccc(C(=O)Nc4ccc(OC)cc4)cn3c2=O)cc1`: the Inhibition is -3.83%.

Turning to `CSc1cccc(NC(=O)Cn2c(=O)c3nnc(C(C)C)n3c3ccccc32)c1`, the Inhibition stood at 10.43%.

With `COc1ccc(Cl)cc1NC(=O)Cn1nc2ccc(Sc3ccccc3)nn2c1=O`, the Inhibition amounted to 0.86%.

As for `O=C(Cn1nc2c3sc(N4CCCC4)nc3ncn2c1=O)Nc1ccc(C(F)(F)F)cc1`, the Inhibition amounted to 13.17%.

Take `CCN(CCCNC(=O)CCc1nnc2ccc(-c3ccc(C)c(C)c3)nn12)c1ccccc1`: the Inhibition is 13.51%.

Take `CCCc1nnc2c(=O)n(CC(=O)Nc3ccc(C#N)cc3)c3ccccc3n12`: the Inhibition is 0.24%.

As to `CC(C)(C)Sc1ccc2nn(CC(=O)Nc3ccccc3Cl)c(=O)n2n1`, the Inhibition was 9.71%.

`Cc1ccc(NC(=O)CSc2nc3ccccc3n3c(C(C)C)nnc23)cc1Cl`: the Inhibition stood at 1.48%.

Turning to `CC(C)(C)S(=O)(=O)c1ccc2nn(CC(=O)Nc3ccc(Br)cc3)c(=O)n2n1`, the Inhibition amounted to 6.53%.

With `COc1ccc2[nH]cc(C(=O)CSc3nnc4c(=O)n(-c5cccc(Cl)c5C)ccn34)c2c1`, the Inhibition turned out to be 5.78%.

As for `Cc1cccc(NC(=O)Cn2nc3ccc(-c4ccccc4)nn3c2=O)c1`, the Inhibition came to 6.7%.

For the molecule `O=C(Cn1nc2c(SCc3ccccc3)nccn2c1=O)NC1CCCC1`, the Inhibition is 3.94%.

For the molecule `COc1ccccc1NC(=O)Cn1nc2c3c4c(sc3ncn2c1=O)CCCC4`, the Inhibition came out at 5.77%.

Turning to `CCc1nnc2c(SCC(=O)Nc3ccc(C(C)=O)cc3)nc3ccccc3n12`, the Inhibition came to 9.87%.

Take `CC(C)c1ccc(NC(=O)Cn2nc3ccc(SCc4ccc(Cl)cc4)nn3c2=O)cc1`: the Inhibition came out at 6.44%.

Consider `COc1ccc(C)cc1NC(=O)CSc1nc2ccccc2n2cnnc12`, for which the Inhibition amounted to 9.24%.

For `O=S(=O)(c1cccn2cnnc12)N(Cc1ccc(F)cc1)c1ccc(F)cc1`, the Inhibition stood at 4.83%.

Turning to `COc1ccc(NC(=O)C(C)Sc2nnc3c(=O)n(-c4ccccc4)ccn23)cc1` (stereo not given), the Inhibition came to 12.19%.

`COc1ccccc1NC(=O)Cn1nc2c3cc(-c4ccc(Cl)cc4)nn3ccn2c1=O`: the Inhibition amounted to 7.17%.

In the case of `Cn1c(=O)c2sccc2n2c(=O)n(Cc3cccc(Br)c3)nc12`, the Inhibition is reported as 5.37%.

For `Cc1nnc2c(=O)n(CC(=O)Nc3ccc(C(C)C)cc3)c3ccccc3n12`, the Inhibition is 15.67%.

Consider `Cc1cccc(C)c1NC(=O)Cn1nc2ccc(SCc3ccc(Cl)cc3)nn2c1=O`, for which the Inhibition was -2.95%.

Consider `CCc1nnc2c(S(=O)(=O)N(Cc3cccc(OC)c3)c3ccccc3)cccn12`, for which the Inhibition was found to be 11.28%.

With `CCc1ccccc1Sc1nccn2c(=O)n(CC(=O)Nc3ccc(Br)cc3)nc12`, the Inhibition came to 22.46%.

Turning to `COc1cccc(-n2ccn3c(SCC(=O)c4ccc(OC)c(OC)c4)nnc3c2=O)c1`, the Inhibition came to 7.59%.

On to `COc1ccc(NC(=O)c2ccc3nn(CC(=O)Nc4cc(Cl)ccc4OC)c(=O)n3c2)cc1`, for which the Inhibition was found to be 1.5%.

For `Cc1ccc(-c2cc3c4nnc(CCC(=O)NCc5ccc(C(F)(F)F)cc5)n4ccn3n2)cc1C`, the Inhibition was found to be 10.93%.

Regarding `O=C(CCc1nnc2c3cc(-c4ccc(F)cc4)nn3ccn12)NCc1ccccc1Cl`, the Inhibition is on record as 1.44%.

Consider `Cc1ccc(NC(=O)CSc2nc3ccccc3n3cnnc23)c(Br)c1`, for which the Inhibition is 0.14%.

On to `O=C(CCc1nnc2c(N3CCCCC3)nc3ccccc3n12)NCCc1ccc(Cl)cc1`, for which the Inhibition was determined as 17.22%.

For `O=C(Cn1nc2ccc(Sc3ccccc3)nn2c1=O)N1CCN(c2ccc(F)cc2)CC1`, the Inhibition worked out at 5.94%.

Consider `COC(=O)c1ccc(NC(=O)CSc2nnc3c4cc(-c5ccc(OC)cc5)nn4ccn23)cc1`, for which the Inhibition is 13.79%.

In the next assay the test system is Candida albicans. Particulars: Concentration 32 ug.mL-1; ASSAY_TEST Inhibition of Fungal Growth; detection method Absorption (OD530).
Regarding `COc1cc(NC(=O)CSc2nnc3c(=O)n(-c4cccc(F)c4)ccn23)cc(OC)c1`, the Inhibition worked out at 13.47%.

Turning to `O=C(Cn1nc2c(Oc3ccccc3)nccn2c1=O)Nc1ccc(Cl)cc1`, the Inhibition is reported as -0.31%.

In the case of `COc1ccc(NC(=O)Cn2nc3nc(Nc4ccc(F)cc4)ccn3c2=O)cc1Cl`, the Inhibition amounted to 4.14%.

Take `CCc1ccccc1NC(=O)Cn1nc2c(Sc3ccc(C)cc3C)nccn2c1=O`: the Inhibition was 0.47%.

With `Cc1cc(Nc2ccc(F)cc2)nc2nn(Cc3cccc(C#N)c3)c(=O)n12`, the Inhibition is 2.04%.

Regarding `COc1cc(NC(=O)Cn2nc3ccc(-c4ccc(Cl)cc4)nn3c2=O)cc(OC)c1`, the Inhibition is on record as 1.47%.

As to `COc1ccc(N(Cc2ccc(OC)c(F)c2)S(=O)(=O)c2ccc3nncn3c2)cc1`, the Inhibition is given as 2.89%.

As to `COc1ccc(-c2cc3c4nnc(SCC(=O)NCc5ccccc5)n4ccn3n2)cc1`, the Inhibition is reported as 19.83%.

For the molecule `CCCCc1ccc(NC(=O)Cn2nc3ccc(C(=O)Nc4ccc(OC)cc4)cn3c2=O)cc1`, the Inhibition is listed as 18.36%.

Consider `CSc1cccc(NC(=O)Cn2c(=O)c3nnc(C(C)C)n3c3ccccc32)c1`, for which the Inhibition is recorded as 3.45%.

For the molecule `COc1ccc(Cl)cc1NC(=O)Cn1nc2ccc(Sc3ccccc3)nn2c1=O`, the Inhibition is reported as 45.02%.

For `O=C(Cn1nc2c3sc(N4CCCC4)nc3ncn2c1=O)Nc1ccc(C(F)(F)F)cc1`, the Inhibition stood at 1.98%.

Regarding `CCN(CCCNC(=O)CCc1nnc2ccc(-c3ccc(C)c(C)c3)nn12)c1ccccc1`, the Inhibition is on record as 13.02%.

`CCCc1nnc2c(=O)n(CC(=O)Nc3ccc(C#N)cc3)c3ccccc3n12`: the Inhibition amounted to 1.16%.

In the case of `CC(C)(C)Sc1ccc2nn(CC(=O)Nc3ccccc3Cl)c(=O)n2n1`, the Inhibition was 5.29%.

As for `Cc1ccc(NC(=O)CSc2nc3ccccc3n3c(C(C)C)nnc23)cc1Cl`, the Inhibition was -0.39%.

With `CC(C)(C)S(=O)(=O)c1ccc2nn(CC(=O)Nc3ccc(Br)cc3)c(=O)n2n1`, the Inhibition turned out to be 2.28%.

For `COc1ccc2[nH]cc(C(=O)CSc3nnc4c(=O)n(-c5cccc(Cl)c5C)ccn34)c2c1`, the Inhibition amounted to 2.95%.

With `Cc1cccc(NC(=O)Cn2nc3ccc(-c4ccccc4)nn3c2=O)c1`, the Inhibition stood at 4.41%.

Turning to `O=C(Cn1nc2c(SCc3ccccc3)nccn2c1=O)NC1CCCC1`, the Inhibition amounted to 1.33%.

On to `COc1ccccc1NC(=O)Cn1nc2c3c4c(sc3ncn2c1=O)CCCC4`, for which the Inhibition was determined as 0.98%.

Regarding `CCc1nnc2c(SCC(=O)Nc3ccc(C(C)=O)cc3)nc3ccccc3n12`, the Inhibition is listed as 2.43%.

Consider `CC(C)c1ccc(NC(=O)Cn2nc3ccc(SCc4ccc(Cl)cc4)nn3c2=O)cc1`, for which the Inhibition amounted to 14.48%.

Take `COc1ccc(C)cc1NC(=O)CSc1nc2ccccc2n2cnnc12`: the Inhibition came to 2.39%.

For the molecule `O=S(=O)(c1cccn2cnnc12)N(Cc1ccc(F)cc1)c1ccc(F)cc1`, the Inhibition worked out at 2.44%.

In the case of `COc1ccc(NC(=O)C(C)Sc2nnc3c(=O)n(-c4ccccc4)ccn23)cc1` (stereo not given), the Inhibition came to 1.79%.

On to `COc1ccccc1NC(=O)Cn1nc2c3cc(-c4ccc(Cl)cc4)nn3ccn2c1=O`, for which the Inhibition was found to be 8.08%.

Take `Cn1c(=O)c2sccc2n2c(=O)n(Cc3cccc(Br)c3)nc12`: the Inhibition came out at 10.92%.

As to `Cc1nnc2c(=O)n(CC(=O)Nc3ccc(C(C)C)cc3)c3ccccc3n12`, the Inhibition is listed as 5.98%.

Take `Cc1cccc(C)c1NC(=O)Cn1nc2ccc(SCc3ccc(Cl)cc3)nn2c1=O`: the Inhibition was 27.65%.

With `CCc1nnc2c(S(=O)(=O)N(Cc3cccc(OC)c3)c3ccccc3)cccn12`, the Inhibition is recorded as 4.76%.

In the case of `CCc1ccccc1Sc1nccn2c(=O)n(CC(=O)Nc3ccc(Br)cc3)nc12`, the Inhibition came out at 14.92%.

As for `COc1cccc(-n2ccn3c(SCC(=O)c4ccc(OC)c(OC)c4)nnc3c2=O)c1`, the Inhibition stood at 4.83%.

On to `COc1ccc(NC(=O)c2ccc3nn(CC(=O)Nc4cc(Cl)ccc4OC)c(=O)n3c2)cc1`, for which the Inhibition was determined as 2.28%.

In the case of `Cc1ccc(-c2cc3c4nnc(CCC(=O)NCc5ccc(C(F)(F)F)cc5)n4ccn3n2)cc1C`, the Inhibition worked out at 3.64%.

As for `O=C(CCc1nnc2c3cc(-c4ccc(F)cc4)nn3ccn12)NCc1ccccc1Cl`, the Inhibition was determined as 9.78%.

Turning to `Cc1ccc(NC(=O)CSc2nc3ccccc3n3cnnc23)c(Br)c1`, the Inhibition worked out at 3.27%.

Take `O=C(CCc1nnc2c(N3CCCCC3)nc3ccccc3n12)NCCc1ccc(Cl)cc1`: the Inhibition is given as 2.39%.

For `O=C(Cn1nc2ccc(Sc3ccccc3)nn2c1=O)N1CCN(c2ccc(F)cc2)CC1`, the Inhibition worked out at 0.64%.

`COC(=O)c1ccc(NC(=O)CSc2nnc3c4cc(-c5ccc(OC)cc5)nn4ccn23)cc1`: the Inhibition came to 0.37%.

The record behind these values is ChEMBL document CHEMBL4513146, “CO-ADD screening of Karazin Kharkiv National University (Ukraine) compounds”.
